Each compound was assayed on Plasmodium falciparum NF54 (assay: growth inhibition relative to untreated control; higher = more inhibition). Details: 5 µM; MM + chorismate end-products (CM screening medium); 72 h.
Outline: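 Two media were used: minimal RPMI, and minimal RPMI carrying the chorismate end-products folate, pABA, pHBA, tyrosine, phenylalanine and tryptophan at 2.2 μM, 7.3 μM, 7.3 μM, 111 μM and 90 μM for the first five. In these media, P. falciparum NF54 ring stages (1% hematocrit, 1% parasitemia, 100 μL/well) were exposed in dark 96-well half-area plates to a single 5 μM or 1 μM test-compound dose for 72 h at 37 °C. Growth inhibition was then assessed with SYBR Green against untreated wells, subtracting background from uninfected erythrocytes.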

Row | Structure (SMILES) | growth inhibition
1 | Clc1ccc(Cl)c(CO[C@H]2CCCC[C@@H]2n2ccnc2)c1 | 67.1%
2 | Cc1cc2ccccc2n1CC(=O)N1CC(C(=O)N2CCCCC2)Oc2ccccc21 (stereo not drawn) | 96.1%
3 | CC(C)n1ncc2c(C(=O)NCC(c3cccs3)N3CCOCC3)cc(-c3ccccc3)nc21 (stereo not drawn) | 42.4%
4 | Cc1[nH]c2cc(F)cc(F)c2c(=O)c1-c1ccc(Oc2ccc(OC(F)(F)F)cc2)cc1 | 87.3%
5 | O=C(NCCN1CCCC1)c1cc(NCCCCN2CCC(F)(F)CC2)nc2ccc(Cl)cc12 | 90.7%
6 | COc1ccc2nc(C)cc(OCC(=O)NCc3ccccc3)c2c1 | 21.9%
7 | CC(=O)OCC1OC([S-])C(OC(C)=O)C(OC(C)=O)C1OC(C)=O.CCP(CC)CC.[Au+] (stereo not drawn) | 87.8%
8 | Brc1cncc(-c2cc(NCCCn3ccnc3)nc(-c3ccccc3)n2)c1 | 91.2%
9 | Cc1nnc(NCc2cccc(Cl)c2)c2ccccc12 | 4.67%
10 | Clc1ccc(CN2CCN(C3=NCCN3)CC2)cc1Cl | 48.8%
11 | Nc1nc2cc(-c3cncc(Oc4ccc(F)cc4)c3)ccc2[nH]1 | 94.9%
12 | O=C(NC1CC1)c1ccc(N2CCC(Cc3ccccc3)CC2)nc1 | 95.7%
13 | c1ccc(Oc2ccc(-c3cncc(-c4ccc5[nH]ccc5c4)n3)cc2)cc1 | 86.5%
14 | Nc1ncc(-c2cn[nH]c2)cc1-c1nc2cc(Cl)cnc2[nH]1 | > 100%
15 | CCCS(=O)(=O)N1CCC(CO)(Cc2ccccc2C(F)(F)F)CC1 | 99.7%
16 | O=C(c1cc2ccccc2o1)N1CCN(Cc2ccc3c(c2)OCO3)CC1 | < 0%
17 | Cc1nc(-c2ccccn2)nc(N2CCC(Cc3ccccc3)C2)c1Cl (stereo not drawn) | 80.2%
18 | O=C1N(Cc2cc3ccccc3s2)CC2CN(Cc3ccccc3)CCN12 (stereo not drawn) | 96.5%
19 | Cc1nc(-c2ccccn2)nc(N(C)CCc2ccccc2)c1Cl | 82.9%
20 | CCOc1ccccc1C(=O)Nc1cccc(-c2nc3ncccn3c2C)c1 | 95.8%

Row | Structure (SMILES) | growth inhibition
21 | CCOc1ccccc1NC(C)C(=O)Nc1cc(C(F)(F)F)ccc1N1CCOCC1 (stereo not drawn) | 91.6%
22 | CC[C@@H]([C@H](C)O)n1ncn(-c2ccc(N3CCN(c4ccc(OC[C@@H]5CO[C@@](Cn6cncn6)(c6ccc(F)cc6F)C5)cc4)CC3)cc2)c1=O | 88.9%
23 | O=C(C(Cc1c[nH]c2ccccc12)NS(=O)(=O)c1ccc(Cl)cc1)N1CCCCC1 (stereo not drawn) | 96.8%
24 | Nc1ncnc2c1c(-c1cnc3ccccc3c1)nn2CC1CCNCC1 | < 0%
25 | FC(F)(F)c1ccc(N(c2cccnc2)C2CCN(c3ccc(C(F)(F)F)cn3)CC2)cc1 | 93.8%
26 | Cc1ccccc1C(=O)N1N=C(Nc2ccccc2)SC1(C)C | < 0%
27 | CN(C(=O)c1cc2c(-c3cncnc3)cccc2[nH]1)c1ccccc1 | 96%
28 | c1ccc(-c2cc(N3CCCCC3)c3ccccc3n2)nc1 | 37.4%
29 | COc1ccccc1C(C)NCC(=O)Nc1cc(C(F)(F)F)ccc1Cl (stereo not drawn) | 88.6%
30 | COc1cccc(-n2nnnc2S(C)(=O)=O)c1 | 35%
31 | COc1cc(NC(C)CCCN)c2ncccc2c1 (stereo not drawn) | 64.3%
32 | OCc1ccc(-c2cncc(Nc3cccc(Cl)c3)c2)cc1 | 83.2%
33 | CN1CCN(CCCOc2ncc(Nc3ncc(-c4ccc(C(F)(F)F)c(F)c4)nc3C(N)=O)cn2)CC1 | > 100%
34 | Cc1cccc(Cn2ccc(NC(=O)c3ccc4c(c3)OCO4)n2)c1 | 12.8%
35 | Cc1ccc(C(=O)Nc2ccc(S(=O)(=O)O)c3cc(S(=O)(=O)O)cc(S(=O)(=O)O)c23)cc1NC(=O)c1cccc(NC(=O)Nc2cccc(C(=O)Nc3cc(C(=O)Nc4ccc(S(=O)(=O)O)c5cc(S(=O)(=O)O)cc(S(=O)(=O)O)c45)ccc3C)c2)c1 | < 0%
36 | FC(F)(F)c1nnc2ccc(Cl)nn12 | < 0%
37 | CC1=Nc2ccc(Cl)cc2C(c2ccccc2)N1CCNC(=O)CN(C)C (stereo not drawn) | > 100%
38 | CC1CCCN(C(=O)C(C)Nc2cc(Cl)ccc2N2CCOCC2)C1 (stereo not drawn) | 91%
39 | COc1cccn2c(C(=O)N3CCCCC3)c(C(F)(F)F)nc12 | < 0%

Same assay, conditions: 5 µM; minimal medium (MM); 72 h

Row | Structure (SMILES) | growth inhibition
40 | Clc1ccc(Cl)c(CO[C@H]2CCCC[C@@H]2n2ccnc2)c1 | 9.72%
41 | Cc1cc2ccccc2n1CC(=O)N1CC(C(=O)N2CCCCC2)Oc2ccccc21 (stereo not drawn) | 98%
42 | CC(C)n1ncc2c(C(=O)NCC(c3cccs3)N3CCOCC3)cc(-c3ccccc3)nc21 (stereo not drawn) | 14.2%
43 | Cc1[nH]c2cc(F)cc(F)c2c(=O)c1-c1ccc(Oc2ccc(OC(F)(F)F)cc2)cc1 | > 100%
44 | O=C(NCCN1CCCC1)c1cc(NCCCCN2CCC(F)(F)CC2)nc2ccc(Cl)cc12 | 96.9%
45 | COc1ccc2nc(C)cc(OCC(=O)NCc3ccccc3)c2c1 | 2.43%
46 | CC(=O)OCC1OC([S-])C(OC(C)=O)C(OC(C)=O)C1OC(C)=O.CCP(CC)CC.[Au+] (stereo not drawn) | 91.7%
47 | Brc1cncc(-c2cc(NCCCn3ccnc3)nc(-c3ccccc3)n2)c1 | 90.1%
48 | Cc1nnc(NCc2cccc(Cl)c2)c2ccccc12 | < 0%
49 | Clc1ccc(CN2CCN(C3=NCCN3)CC2)cc1Cl | 10%
50 | Nc1nc2cc(-c3cncc(Oc4ccc(F)cc4)c3)ccc2[nH]1 | 95.6%
51 | O=C(NC1CC1)c1ccc(N2CCC(Cc3ccccc3)CC2)nc1 | 92.1%
52 | c1ccc(Oc2ccc(-c3cncc(-c4ccc5[nH]ccc5c4)n3)cc2)cc1 | 91.5%
53 | Nc1ncc(-c2cn[nH]c2)cc1-c1nc2cc(Cl)cnc2[nH]1 | 94.3%
54 | CCCS(=O)(=O)N1CCC(CO)(Cc2ccccc2C(F)(F)F)CC1 | 87.9%
55 | O=C(c1cc2ccccc2o1)N1CCN(Cc2ccc3c(c2)OCO3)CC1 | < 0%
56 | Cc1nc(-c2ccccn2)nc(N2CCC(Cc3ccccc3)C2)c1Cl (stereo not drawn) | 84.9%
57 | O=C1N(Cc2cc3ccccc3s2)CC2CN(Cc3ccccc3)CCN12 (stereo not drawn) | 94.8%
58 | Cc1nc(-c2ccccn2)nc(N(C)CCc2ccccc2)c1Cl | 83.8%
59 | CCOc1ccccc1C(=O)Nc1cccc(-c2nc3ncccn3c2C)c1 | 85.4%

Row | Structure (SMILES) | growth inhibition
60 | CCOc1ccccc1NC(C)C(=O)Nc1cc(C(F)(F)F)ccc1N1CCOCC1 (stereo not drawn) | 96.1%
61 | CC[C@@H]([C@H](C)O)n1ncn(-c2ccc(N3CCN(c4ccc(OC[C@@H]5CO[C@@](Cn6cncn6)(c6ccc(F)cc6F)C5)cc4)CC3)cc2)c1=O | 83.4%
62 | O=C(C(Cc1c[nH]c2ccccc12)NS(=O)(=O)c1ccc(Cl)cc1)N1CCCCC1 (stereo not drawn) | 88.7%
63 | Nc1ncnc2c1c(-c1cnc3ccccc3c1)nn2CC1CCNCC1 | 16.8%
64 | FC(F)(F)c1ccc(N(c2cccnc2)C2CCN(c3ccc(C(F)(F)F)cn3)CC2)cc1 | 90.5%
65 | Cc1ccccc1C(=O)N1N=C(Nc2ccccc2)SC1(C)C | 5.01%
66 | CN(C(=O)c1cc2c(-c3cncnc3)cccc2[nH]1)c1ccccc1 | 94.3%
67 | c1ccc(-c2cc(N3CCCCC3)c3ccccc3n2)nc1 | 26.9%
68 | COc1ccccc1C(C)NCC(=O)Nc1cc(C(F)(F)F)ccc1Cl (stereo not drawn) | 88%
69 | COc1cccc(-n2nnnc2S(C)(=O)=O)c1 | 8.78%
70 | COc1cc(NC(C)CCCN)c2ncccc2c1 (stereo not drawn) | 38%
71 | OCc1ccc(-c2cncc(Nc3cccc(Cl)c3)c2)cc1 | 85%
72 | CN1CCN(CCCOc2ncc(Nc3ncc(-c4ccc(C(F)(F)F)c(F)c4)nc3C(N)=O)cn2)CC1 | 93.3%
73 | Cc1cccc(Cn2ccc(NC(=O)c3ccc4c(c3)OCO4)n2)c1 | 17.9%
74 | Cc1ccc(C(=O)Nc2ccc(S(=O)(=O)O)c3cc(S(=O)(=O)O)cc(S(=O)(=O)O)c23)cc1NC(=O)c1cccc(NC(=O)Nc2cccc(C(=O)Nc3cc(C(=O)Nc4ccc(S(=O)(=O)O)c5cc(S(=O)(=O)O)cc(S(=O)(=O)O)c45)ccc3C)c2)c1 | 12.6%
75 | FC(F)(F)c1nnc2ccc(Cl)nn12 | 8.78%
76 | CC1=Nc2ccc(Cl)cc2C(c2ccccc2)N1CCNC(=O)CN(C)C (stereo not drawn) | 89.7%
77 | CC1CCCN(C(=O)C(C)Nc2cc(Cl)ccc2N2CCOCC2)C1 (stereo not drawn) | 94.9%
78 | COc1cccn2c(C(=O)N3CCCCC3)c(C(F)(F)F)nc12 | < 0%

From the supplement of paper PMC6763611
